A selection: hits, their analogues and other compounds. The true share with any hit is near 12%.
G9a block: blocks human histone lysine methyltransferase G9a | Potency, µM (top dose mostly 102 µM), for the others: at the top dose activity, negative = inhibition, most hits filed as inhibitors | AID 504332 | Q96KQ7 | actives 8.8% (n = 350,000) | G9a H3K9 monomethylation, AlphaScreen, 2 h; note: % is set by controls: 0 for no effect and ±100 for the full control effect; nearly all actives have a fitted effect of over 75% in size
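AlphaScreen detection with an anti-monomethyl H3K9 antibody quantified product after a 2 h room-temperature reaction containing 500 nM biotinylated H3K9 peptide, 20 µM SAM and 20 nM enzyme, which had been preincubated 15 min with compound.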
BAZ2B inh: blocks human BAZ2B; actives 4.4% (n = 360,000); AID 504333; Potency, µM (doses to about 114 µM), without a hit: at the top dose activity change, negative = inhibition, actives largely listed as inhibitors; AlphaScreen BAZ2B-H3K14Ac peptide displacement; note: % is set by controls: 0 for no effect and ±100 for the full control effect; nearly all actives have a fitted effect of over 60% in size
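AlphaScreen displacement of biotin-H3(5-23)K14Ac peptide (50 nM final) from BAZ2B (50 nM final) in PBS pH 7.4, 0.01% Tween-20; complex preformed 30 min RT, then compounds (top 110 uM) 30 min RT, beads 20 min dark.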
HP1b chromo inh: blocks HP1-beta chromodomain binding to methylated histone tails. AlphaScreen HP1-beta / biotin-H3K9me3 peptide binding. Potency, µM (doses to about 114 µM), without a hit: at the highest dose activity change, negative = inhibition, actives largely listed as inhibitors. actives 0.56% (n = 390,000). AID 540317; note: nearly all actives have a fitted effect of over 70% in size
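Compound inhibition of the preformed complex between 50 nM HP1-beta and 50 nM biotinylated H3K9me3 peptide was read by AlphaScreen. Buffer was PBS pH 7.4 with 0.01% Tween-20. Incubations ran 30 min at room temperature, with 10 ug/mL donor/acceptor beads.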
Sfp inh: blocks B. subtilis Sfp PPTase activity | Q9F4F7 | Biochemical Sfp PPTase activity, qHTS | Potency, µM, without a hit: largest response in the series, negative = inhibition, most hits filed as inhibitors | actives 3.5% (n = 310,000);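 note: the enzyme is Sfp with the accession as filed and its product quenches rhodamine fluorescence; 0% = enzyme reaction without inhibitor and -100% = no enzyme wells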
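Fluorescence-quenching assay: 15 nM Sfp-PPTase preincubated 15 min at room temperature with compound, then 5 uM rhodamine-CoA and 12.5 uM BHQ-2-labelled YbbR peptide added. Fluorescence (ex 525/em 598 nm) read at start and after 30 min; difference gives rate.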
JMJD2A Tudor inh: JMJD2A Tudor domain (human) inhibition; O75164; AlphaScreen JMJD2A-Tudor / H3K4me3 peptide binding; Potency, µM (top dose mostly 114 µM), inactives show top-dose activity change, negative = inhibition, usual class: inhibitors; actives 4.4% (n = 390,000); AID 504339; note: % is set by controls: 0 for no effect and ±100 for the full control effect; nearly all actives have a fitted effect of over 50% in size
L3MBTL1 inh: inhibitors of human L3MBTL1; Q9Y468; AlphaScreen L3MBTL1–H3K9me1 peptide binding; Potency, µM (titrated, usually from 57.1 µM), for the others: at the highest dose activity, negative = inhibition, usual class: inhibitors; actives 0.66% (n = 230,000); AID 485360; note: % is set by controls: 0 for no effect and ±100 for the full control effect; nearly all actives have a fitted effect of over 60% in size
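L3MBTL1 50 nM + b-AHA-H3(1-15)K9me1 75 nM, 30 min RT; compound added, 30 min RT; streptavidin donor/Ni-chelate acceptor beads 10 ug/mL each final, 30 min RT dark; AlphaScreen read.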
* hit, by the source's call; ? = inconclusive; . = no result shown; ! = not confirmed by another sample; [ ] = another dose, or the depositor's remark. Calls come from the whole dose curve; as a rule, active = well fitted curve in the direction sought with a large enough effect; inconclusive = small, poorly fitted or top-dose-only effect, or another doubt; inactive = no such curve, though single readings can be large; an effect the other way counts as inactive or inconclusive. Potency is the fitted concentration of half-maximal effect.

SMILES | G9a block | BAZ2B inh | HP1b chromo inh | Sfp inh | JMJD2A Tudor inh | L3MBTL1 inh
COc1ccc(/C=C/C(=O)NC(=S)Nc2ccc(S(=O)(=O)Nc3cc(OC)ncn3)cc2)cc1 | 40µM* | -20% | 7% | -9% | -20% | .
CC(=O)c1ccc(-n2c(CCC(=O)O)ccc2-c2cccs2)cc1 | 14µM* | ? | -5% | 20µM* | ? | -10%
O=C1CC(c2ccco2)CC(O)=C1C=NCCO (configuration not stated) | 79µM* | 12% | 33% | ? | -4% | -18%
CCOC(=O)c1c(NC(=O)COc2ccc(Br)cc2)sc2c1CCCC2 | ? | 3% | 45% | . | -7% | .
O=C1/C(=C/c2ccc(O)c([N+](=O)[O-])c2)SC(=S)N1Cc1ccccc1 | 3.5µM* | ? | ? | 8% | 4µM* | -19%
Cc1ccc(CNC(=O)c2cc(-c3ccc(C)cc3)nc3n[nH]c(-c4cccc([N+](=O)[O-])c4)c23)cc1 | -3%[59 µM] | 5% | 37% | . | 2% | .
COc1cc2c(cc1OC)C(COc1ccc3c(C)cc(=O)oc3c1)N(C(=O)c1ccc(C)cc1)CC2 (configuration not stated) | -28%[59 µM] | 3% | -2% | . | -17% | .
COc1ccc(-c2csc(NC(=O)CSc3nnc(Nc4ccccc4C)s3)n2)cc1 | 11µM* | -15% | 19% | 16% | -14% | 5%
CC1CCc2c(sc(N)c2C(N)=O)C1 (configuration not stated) | ? | -30% | -21% | -83% | ? | -7%
O=C(CNC(c1ccccc1)c1ccccc1)Nc1ccccc1-c1ccccc1 | 27%[59 µM] | -4% | 37% | 23% | -15% | 3%
Cn1c2c(c(=O)n(C)c1=O)[C@@]1(C(=O)Nc3ccccc31)C(C#N)=C(N)O2 | 45µM* | -6% | 15% | -9% | -16% | -7%
O=C(N/N=C/c1oc(O)c2ccccc12)c1ccccc1O | 35µM* | -8% | -17% | 30% | -16% | -3%
O=C(CSc1n[nH]c(=O)[nH]c1=O)N/N=C/c1ccccc1O | 15%[59 µM] | 2% | 19% | 31% | -17% | 2%
COC(=O)C(C)NC(=O)N1CCN(c2nnc(C)c3c(C)n(-c4ccc(Cl)cc4)nc23)CC1 (configuration not stated) | 5%[59 µM] | -7% | 29% | . | -13% | .
N#Cc1ccc(OCC(=O)NCCCn2ccnc2)cc1 | . | . | 9%[57 µM] | . | 63µM* | ?
COc1ccc(C2=CC(c3ccc(C)cc3)n3nnnc3N2)cc1 (configuration not stated) | ? | -8% | 109% | ? | -1% | 69%
O=C1CCCC(=O)C1C(=O)C1CCN(S(=O)(=O)c2ccccc2)CC1 | 14% | -13% | ? | -10% | 56µM* | .
COc1ccc(CCn2c(=S)[nH]c3cc(C(=O)N4CCOCC4)ccc3c2=O)cc1OC | 8.9µM* | -26% | 16% | -18% | -22% | .
CCOc1ccc(C(=O)Nc2ccc3oc(-c4cccnc4)nc3c2)cc1 | -2%[59 µM] | 2% | 30% | . | 4% | .
CC(C)Cn1c(N)c(C(=O)COC(=O)C2CCCCC2)c(=O)n(C)c1=O | ? | 1% | -9% | -13% | 25µM* | 2%
Cc1nc(NCc2ccccc2)c2nc(-c3ccccc3)n(CC(C)(C)CN(C)C)c2n1 | . | . | . | 2% | . | .
O=S(=O)(Cc1ccccc1)Nc1ccccc1 | . | 5% | 29% | 9% | 4% | 4%
O=C(CN1CCOCC1)c1c[nH]c2ccccc12 | 36%[0.501 µM] | -29% | 31% | 14% | -8% | 0%
CCOc1ccc(N/C(C)=C/C(=O)c2ccc(C)o2)cc1 | 50µM* | ? | 20% | -4% | 3% | .
Cc1ccc(-c2nnc(Nc3ccc(O)cc3)c3ccccc23)cc1S(=O)(=O)NCc1nc2ccccc2[nH]1 | 25%[59 µM] | 4% | 41% | . | -10% | .
SMILES | G9a block | BAZ2B inh | HP1b chromo inh | Sfp inh | JMJD2A Tudor inh | L3MBTL1 inh
COc1ccc(OC)c(C2=Nn3c(nnc3-c3ccc(OC)c(OC)c3)SC2)c1 | . | . | . | -16% | ? | .
c1cc(CNc2ccc(N3CCOCC3)cc2)ccn1 | 40µM* | ? | -15% | 50µM* | -34% | .
O=C(c1cccs1)N1CCN(CCCc2ccccc2)CC1 | 32µM* | 79µM* | 45µM* | -17% | 3.2µM* | .
CC1CCc2c(C(=O)Nc3cccc(-c4nn[nH]n4)c3)csc2C1 (configuration not stated) | 50µM* | -28% | 19% | -13% | -26% | .
CCOc1ccc(NC(=O)Cn2cc(C(=O)c3ccc(CC)cc3)c(=O)c3ccc(C)nc32)cc1 | 3%[59 µM] | 2% | 19% | . | -19% | .
COc1ccc(C2Nc3ccc(NC(C)=O)cc3C(=O)N2Cc2ccccc2)cc1COc1ccc(NC(C)=O)cc1 (configuration not stated) | . | . | 33% | . | -24% | .
Cc1ccc(CN2CCN(/N=C/c3cc(Br)cc(Br)c3O)CC2)cc1 | -12%[59 µM] | -33% | ? | -9% | ? | -6%
O=C(COC(=O)CCC(=O)c1ccc(F)cc1)Nc1ccccc1 | 22%[0.0925 µM] | 1% | 26% | 17% | -9% | 0%
Nc1ccccc1SC/C=C/CSc1ccccc1N | 11µM* | -22% | 26% | -30% | -18% | .
COc1ccc(S(=O)(=O)N2CCC(C(=O)NCCC(=O)Nc3cccc(Cl)c3)CC2)cc1 | -6% | -22% | 23% | 13% | 16µM* | .
O=C(COc1ccc(Br)cc1)Nc1ccncc1 | 23% | 7% | 35% | 16% | -2% | .
COc1c(O)c(O)cc2c1oc1c3cc(C)ccc3oc(=O)c21 | . | . | . | 79µM* | . | .
CCN(C(=O)COC(=O)/C=C/c1ccc(C)o1)c1c(N)n(Cc2ccccc2)c(=O)[nH]c1=O | 11µM* | 0% | ? | . | 79µM* | -3%
CC(=O)C1=C(C)NC(SCC(N)=O)=C(C#N)C1c1ccco1 (configuration not stated) | ? | ? | 33% | 89µM* | -15% | 14%
Cc1ccc(C)c(CN2C(=O)c3ccccc3S(=O)(=O)c3ccc(C(=O)Nc4ccccc4C(F)(F)F)cc32)c1 | -40%[59 µM] | -21% | 26% | . | -16% | .
CN(Cc1ccc(N(C)C)cc1)C(=O)c1cc2ccccc2o1 | 40µM* | 32µM* | ? | -1% | 50µM* | .
CC(C)OCCCNCC(O)c1ccccc1 (configuration not stated) | ? | 79µM* | ? | -13% | 20µM* | 7%
c1ccc(OCc2nn3c(-c4ccco4)nnc3s2)cc1 | 50µM* | -8% | 25% | ? | -25% | -4%
O=C(O)[C@H]1NCCC[C@H]1C(=O)O | 6.7µM*! | . | . | . | . | .
N=c1n(CCN2CCCC2)c2ccccc2n1CC(O)c1ccco1 (configuration not stated) | ? | ? | 1% | 7% | -18% | .

Compound activity: PubChem, National Center for Advancing Translational Sciences (NCATS)
